This note sets out measurements from PubChem BioAssay (NCATS).

Records with an inconclusive call do not appear. Values without a mark were called inactive. Calls of active or inactive are those of the source. The call rests on the fitted dose curve; in most records, active means well fitted inhibition curve with a large enough effect; inconclusive means small, poorly fitted or top-dose-only effect; inactive means no such curve, though single readings can be large or run the other way.
On the % scale 0 is the no-effect control and ±100 the full control effect.

The experiment deals with Retinal dehydrogenase 2 (Homo sapiens) (UniProt O94788). Briefly: qHTS for Inhibitors of the Aldehyde Dehydrogenase Family (ALDH1A2) Confirmation screens (AID 2061314). Further: nearly all actives have a fitted effect of over 65% in size. The following applies: ALDH1A2 enzyme inhibition qHTS confirmation; series mostly up to 45.9 µM; activity, negative = inhibition: at the top concentration.
With `COc1cc(C(=O)NCC(c2ccco2)S(=O)(=O)c2ccccc2)cc(OC)c1OC` (stereo not given), the result was inactive. For the compound `CNC(=O)[C@H]1C[C@H](Oc2cccnc2)CN1C(=O)Cc1ccccc1`, the “activity, negative = inhibition” value is 1.6%.

`COC(=O)c1cc(C)nc2c1c(=O)nc(SCc1cccc(C)c1)n2C1CC1`: the “activity, negative = inhibition” value is -20.4%. Same read-out and setting: then `COC(=O)c1ccccc1NC(=O)CCCS(=O)(=O)c1nc(-c2ccccc2OC)cc(C(F)(F)F)n1`, with -38.2%. Turning to `CN1C(=O)c2cccn2CC1CNC(=O)c1cccc2nccnc12` (stereo not given), the call was inactive. Regarding `COc1ccc(S(=O)(=O)c2c(C(=O)c3ccc(C)c(C)c3)cnc3ccc(C)cc23)cc1`, the “activity, negative = inhibition” value was -9.88%.

Take `COc1ccc(-c2nnc(SCC(=O)Nc3cccc(C(F)(F)F)c3)nc2-c2ccc(OC)cc2)cc1`: the compound was classed as inactive. For `O=C(NCC(=O)N1CCOCC1)c1ccc(-c2cnc3ccccc3c2)cc1`, the “activity, negative = inhibition” value was -4.18%. On the same count and under the same terms, then `COc1ccc(S(=O)(=O)NCC(c2ccco2)N2CCOCC2)cc1C` (stereo not given), with -11.5%. For the compound `COc1ccc(CN2CC(O)CN([S+](=O)([O-])c3ccc(F)cc3)CC2=O)cc1` (stereo not given), the “activity, negative = inhibition” value is -22.2%. The same measure, in the same setting: then `CCOc1ccccc1NC(=O)c1cnc(N2CCOCC2)c2ccccc12`, with -9.83%; and `COc1ccc(C(=O)Nc2ccc(-c3cc(C(F)(F)F)nn3-c3ccccc3)cc2)cc1OC`, with -23.1%; and `COc1ccc(OC)c(N(CC(=O)NCc2ccccc2)S(=O)(=O)c2ccccc2)c1`, with -16.7%.

With `O=C(NCC(=O)N1CCOCC1)c1ccc(-c2cccc(C(F)(F)F)c2)cc1`, the “activity, negative = inhibition” value was -28%.

With `O=S(=O)(Nc1ccc(OC(F)(F)F)cc1)c1ccc(N2CCCCS2(=O)=O)cc1`, the “activity, negative = inhibition” value is -17.4%. For `COc1ccc(OC)c(CNC(=O)C2CCCCN2S(=O)(=O)c2ccc(F)cc2)c1` (stereo not given), the “activity, negative = inhibition” value was -9.38%. For `Cc1cc(C)n2nc(CNS(=O)(=O)c3ccc(Cl)cc3)nc2n1`, the “activity, negative = inhibition” value was -0.953%. Turning to `CCOc1ccc(S(=O)(=O)N2CCN(c3ccccc3)CC2)cc1C(N)=O`, the “activity, negative = inhibition” value was -7.12%. As to `CC(Cn1cncn1)NC(=O)c1cccc(S(=O)(=O)N2CCOCC2)c1` (stereo not given), the outcome was inactive. For the compound `O=C(O)C1(Oc2ccc(Cl)cc2)CCN(c2cnccn2)CC1`, the “activity, negative = inhibition” value was 2.05%.

With `Cc1cccc(-c2nc3c(cnn3-c3ccccc3)c(=O)n2-c2ccc(Cl)cc2)c1`, the “activity, negative = inhibition” value was 1.22%. The same measure, in the same setting: the value for `COCCNC(=O)CCSc1nc(-c2ccc(OC)cc2)cc(C(F)(F)F)n1` was -22.7%. As to `CCCCOc1ccc(C(=O)N(Cc2ccc(N(C)C)cc2)Cc2ccco2)cc1`, the “activity, negative = inhibition” value was -49%.

For the compound `CCOc1ccc(C(=O)Nc2ccc(NC(=O)c3ccccc3)cc2)cc1Br`, the “activity, negative = inhibition” value is -29.5%. Still for that read-out and setting: then `Cc1ccc(S(=O)(=O)N2CCCC(Cn3cnc4cccnc43)C2)cc1C` (stereo not given), with -6.76%; and `COc1cccc(-c2cccc(C(=O)N3CCN([S+](=O)([O-])c4ccccc4)CC3)c2)c1`, with -25.2%.

As to `COc1ccccc1CCNc1ncnc2c1nnn2C`, the compound was classed as inactive. For `COc1ccccc1Cc1nc2ccccc2nc1SCC(=O)Nc1c(C)cccc1C`, the “activity, negative = inhibition” value was -19.1%. For the compound `COc1ccc(NC(=O)CN2C(=O)COc3ccc(S(=O)(=O)N4CCOCC4)cc32)cc1`, the “activity, negative = inhibition” value was 1.43%. Still for that read-out and setting: then `NS(=O)(=O)c1ccc(-n2nc(-c3ccncc3)nc2C2CCOC2)cc1` (stereo not given), with -18.6%. On the same count and under the same terms, then `CCN(C(=O)c1sc2nc3n(c(=O)c2c1C)CCCCC3)c1ccccc1F`, with -11.9%. On the same count and under the same terms, the value for `COc1ccccc1C(=O)Nc1ccc(-c2cc(C(F)(F)F)nn2-c2ccccc2)cc1` was 1.15%.

For the compound `COc1ccc(CN(C)c2ccc(-c3nc(-c4ccccc4)no3)cc2[N+](=O)[O-])cc1`, the “activity, negative = inhibition” value was -18.2%. Regarding `CCN(CC)S(=O)(=O)c1ccc2c(c1)N(CC(=O)N1CCN(c3cccc(C(F)(F)F)c3)CC1)C(=O)CO2`, the “activity, negative = inhibition” value is -100%. The same measure, in the same setting: then `O=C(COc1ccccc1-c1nc(-c2ccccc2)no1)Nc1ccc([N+](=O)[O-])cc1`, with -5.98%.

In the case of `O=C(COc1ccccc1-c1nc(-c2ccccc2)no1)Nc1cccc([N+](=O)[O-])c1`, the “activity, negative = inhibition” value was -19.6%. For the compound `Cc1oc2ncnc(N3CCOCC3)c2c1C(=O)NCc1ccc(Cl)cc1`, the “activity, negative = inhibition” value is -9.13%. Same read-out and setting: the value for `Cc1ccc(-n2c(SCc3ccccc3C)nc3[nH]ncc3c2=O)cc1C` was -17.1%; that for `COc1ccc(-c2nocc2CCC(=O)NCCc2ccc(S(N)(=O)=O)cc2)cc1` was 2.41%.

In the case of `COC(=O)c1ccccc1NC(=O)CSc1nc(-c2ccccc2)cc(C(F)(F)F)n1`, the “activity, negative = inhibition” value was -10%.
